Compounds with a hit are over-represented: about 2.1% of the library has one in this group of screens.
GalR3 antagonist: antagonists of human GalR3 | AID 651719 | inhibition, % at 3 µM | O60755 | HEK293 GalR3-CNG cAMP membrane potential fluorescence; galR3 body fused to GalR1 C-terminus | 360,000 tested, 0.44% active;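 active = inhibition above the screen-wide average plus 3 SD, cut at about 13% in these data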;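 also: forskolin and galanin both at EC90 stimulate the cells; cAMP rise reported by CNG channel membrane potential dye signal; 0% = forskolin plus galanin with DMSO and 100% = forskolin alone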
Target sequence (O60755 1-299 limits assumed): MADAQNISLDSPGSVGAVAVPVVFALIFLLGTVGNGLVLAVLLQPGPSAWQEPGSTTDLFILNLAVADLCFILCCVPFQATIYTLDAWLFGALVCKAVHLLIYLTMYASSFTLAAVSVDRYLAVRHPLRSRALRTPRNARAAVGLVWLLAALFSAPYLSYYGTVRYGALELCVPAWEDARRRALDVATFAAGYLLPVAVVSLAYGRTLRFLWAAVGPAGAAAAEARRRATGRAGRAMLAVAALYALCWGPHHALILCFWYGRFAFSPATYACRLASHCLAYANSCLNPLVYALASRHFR
Gli-Sufu antag: blocks Gli-Sufu signaling in a luciferase reporter; AID 588413; 340,000 tested, 0.74% active; inhibition, % at 5 µM; Sufu-KO-LIGHT fibroblasts, Gli luciferase reporter luminescence;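 active = inhibition above about 55%, limit read from the data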;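 also: 0% = DMSO-treated cells and 100% = wells with medium but no cells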
aDG glyco act: increases alpha dystroglycan glycosylation; activation, % at 10 µM; AID 624168; 360,000 tested, 0.22% active; Pro5-aDG cells, alpha-DG glycosylation AlphaScreen (IIH6); 0% Pro5, 100% B10-LARGE cell signal;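 active = activation of at least 8% versus controls, or a plate z-score of at least 8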;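 also: Pro5 are CHO cells carrying HIG-tagged alpha-DG that lacks glycosylation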
COUP-TFII inh: NR2F2 (human) inhibition, primary screen; 370,000 tested, 0.7% active; P24468; AID 686940; inhibition, % at 8.6 µM; HEK293T NGFI-A luciferase reporter, luminescence;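 active = inhibition above a per-plate cutoff, mean inhibition of test wells between control levels plus 3 SD, cut at about 38% in these data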;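 also: cells cotransfected with COUP-TFII expression vector driving the NGFI-A reporter; 0% = median of COUP-TF2 test wells and 100% = reporter-only cells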
HIV Env fusion: HIV envelope-mediated fusion inhibition; HeLa-JRFL Env/CEM21 cell fusion, luciferase; AID 651610; inhibition, % at 12.3 µM; 360,000 tested, 1.1% active;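 active = mean replicate inhibition score of at least 50 and every replicate individually at or above 50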;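 also: 0% = plate neutral controls and 100% = maraviroc near 300 nM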
Gli-Sufu confirm: Gli-SUFU antagonism confirmation, single concentration. inhibition, % at 5 µM. shares compounds with Gli-Sufu antag. Sufu-KO-LIGHT cells, Gli luciferase reporter, luminescence. AID 602428. 2,500 tested, 40% active;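 active = mean inhibition at 5 µM reaching about 45%, limit read from the data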;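 also: plate controls were DMSO-treated cells for no effect and wells lacking cells for full effect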
SufuKO cytotox: counter-screen for Gli-SUFU antagonists: cytotoxicity; shares compounds with Gli-Sufu antag; Sufu-KO-LIGHT cells cytotoxicity, ATP luminescence; cytotoxicity, % at 5 µM; 2,500 tested, 32% active; AID 651994;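 active = mean cytotoxicity at 5 µM above about 25%, limit read from the data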;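 also: cells exposed to compound overnight for roughly 16 to 18 hours; plate controls were DMSO wells with cells for no effect and medium without cells for full effect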
Wnt3a cs: counter-screen for Gli-SUFU antagonists: Wnt3a reporter inhibition | AID 651995 | 2,500 tested, 20% active | inhibition, % at 6.25 µM | shares compounds with Gli-Sufu antag | Wnt-LIGHT cells, Wnt3a-driven luciferase reporter, luminescence;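 active = mean inhibition above about 25%, limit read from the data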
* = called active by the depositor; · = not tested or not shown; [ ] = remark or other dose.

SMILES	GalR3 antagonist	Gli-Sufu antag	aDG glyco act	COUP-TFII inh	HIV Env fusion	Gli-Sufu confirm	SufuKO cytotox	Wnt3a cs
CCn1c(=NC(=O)c2ccc(S(=O)(=O)N3CCOCC3)cc2)sc2cccc(OC)c21	-1.3	52.2	2.6	16.8	·	35.2	20.5	-1.6
CC1(C(=O)NS(=O)(=O)c2ccccc2Cl)CCN1C(=O)CCc1ccc(Cl)cc1Cl (stereo not given)	-0.2	·	0.3	-3.5	4.2	·	·	·
CN1/C(=C\C(=S)Nc2ccccc2)C(C)(C)c2ccccc21	-6.3	64.6*	0.2	12.7	52.9*	73.9*	16.0	28.2*
Cc1cc(C(C)(C)C)ccc1OCCCCN1CCCC1	2.6	-2.4	1.2	-2.4	4.8	·	·	·
Cc1cc(C)c2nc(N(CCCN(C)C)C(=O)c3ccc4c(c3)OCCO4)sc2c1	-6.3	70.8*	1.0	-13.7	-18.1	12.8	19.7	-60.7
CC(=O)Nc1ccc(NC(=O)Nc2ccccc2C)cc1	7.0	75.6*	0.1	-18.4	-7.7	26.5	-2.2	-43.8
CCC(=O)c1ccccc1OCCCN1CCC(Cc2ccccc2)CC1	-4.8	52.5	0.9	21.4	24.2	20.9	33.4*	-37.5
COc1cccc(NC(=O)CCS(=O)(=O)c2ccc3c(c2)oc(=O)n3C)c1	-0.1	51.4	-0.3	2.4	2.7	18.1	25.6*	-25.1
C[C@@H]1CN([C@@H](C)CO)S(=O)(=O)c2ccc(C#C[C@@H](C)O)cc2O[C@H]1CN(C)CC1CC1	·	·	·	·	-50.8[16.7 µM]	·	·	·
O=C(NC1CCCCC1)N[C@H]1CC[C@H](CCNS(=O)(=O)c2ccc(Cl)cc2)O[C@H]1CO	·	·	·	·	5.4[16.7 µM]	·	·	·
Oc1ccc(/C=N/Nc2nc(N3CCCC3)nc(N3CCCC3)n2)cc1O	5.4	63.9*	-0.4	-11.6	2.8	51.3*	23.1	83.1*
CCn1c(=NC(=O)CCS(=O)(=O)c2ccccc2)sc2cccc(OC)c21	-3.9	70.3*	3.8	14.3	31.6	71.3*	27.9*	17.3
CCc1cc(=O)[nH]c(SCC(=O)NCC2CCCO2)n1 (stereo not given)	0.3	29.5	-0.5	20.0	-7.0	·	·	·
CC1(C)C2CCC1(C)C(OCC[N+](C)(C)CC(=O)OC1CCCCC1)C2 (stereo not given)	-0.4	78.8*	-0.5	-0.8	74.2*	74.8*	32.2*	22.4
O=C(N[C@H]1CC[C@H](CCn2cc(-c3ccccn3)nn2)O[C@@H]1CO)c1ccccc1	·	·	·	·	-1.7[16.7 µM]	·	·	·
C[C@@H]1CN([C@H](C)CO)C(=O)c2cc(NC(=O)Nc3ccccc3)ccc2O[C@@H]1CN(C)S(=O)(=O)c1cn(C)cn1	·	·	·	·	10.0[16.7 µM]	·	·	·
CCN1C(=NCCCOC(C)C)N[C@@H](CCc2ccccc2)[C@H](C(=O)NCCCOC(C)C)[C@H]1C	-4.6	55.6*	1.7	-9.9	13.1	56.8*	29.8*	-23.5
C[C@H](O)C#Cc1cnc2c(c1)C(=O)N([C@H](C)CO)C[C@H](C)[C@H](CN(C)Cc1cccc(F)c1)O2	·	·	·	·	8.9[16.7 µM]	·	·	·
O=C(Oc1c(CN2CCOCC2)cc(Cl)c2cccnc12)c1ccccc1	-4.5	74.8*	-0.2	-7.5	-4.4	26.5	32.0*	-7.0
COc1ccccc1C(=O)NC(=S)/C=C1/N(C)c2ccccc2C1(C)C	0.2	77.9*	1.7	6.5	·	33.6	26.3*	-8.7
C/C(=N\NC(=O)c1ccn(C)n1)c1ccc(NC(=O)C2CCC2)cc1	-0.9	71.9*	-0.2	-3.5	-6.0	21.0	14.1	18.5
CN1/C(=C\C(=O)C[n+]2cccc(Br)c2)C(C)(C)c2ccccc21	-11.3	-0.9	0.0	35.5	15.7	·	·	·
CN(C)c1ccncc1C(=O)Nc1ccc(F)cc1F	2.0	58.6*	-0.1	-18.6	8.1	19.3	-3.1	3.6
CCOc1ccccc1N1CCN(C(=O)CNC(=O)c2ccc(OC)c(OC)c2)CC1	-4.6	71.2*	0.1	19.9	-1.0	9.9	8.9	-27.1
Brc1ccc(-c2c[n+]3c(n2-c2ccccc2)SCC3)cc1	-4.5	63.2*	0.0	17.9	-3.9	60.0*	25.2*	-4.0
COc1cccc(NC(=O)CSc2nc3n[nH]c(C)c3c(=N)n2-c2cccc(OC)c2)c1	4.2	0.8	0.5	-9.1	·	·	·	·

Compound activity (PubChem BioAssay)
